# Laboratory results reported in PubChem BioAssay (NCATS).
# “And” between values parts separate entries of the source, which are not always exact repeats. Equal values may be shown once. Records with an inconclusive call do not appear. Values without a mark were called inactive. The source made the active and inactive calls. Calls follow the shape of the dose curve; as a rule, active = well fitted activation curve with a large enough effect; inconclusive = small, poorly fitted or top-dose-only effect; inactive = no such curve, though single readings can be large or run the other way.
# Biological target: Cellular tumor antigen p53 (Homo sapiens) (UniProt P04637)
# Sequence (P04637 whole entry, looked up): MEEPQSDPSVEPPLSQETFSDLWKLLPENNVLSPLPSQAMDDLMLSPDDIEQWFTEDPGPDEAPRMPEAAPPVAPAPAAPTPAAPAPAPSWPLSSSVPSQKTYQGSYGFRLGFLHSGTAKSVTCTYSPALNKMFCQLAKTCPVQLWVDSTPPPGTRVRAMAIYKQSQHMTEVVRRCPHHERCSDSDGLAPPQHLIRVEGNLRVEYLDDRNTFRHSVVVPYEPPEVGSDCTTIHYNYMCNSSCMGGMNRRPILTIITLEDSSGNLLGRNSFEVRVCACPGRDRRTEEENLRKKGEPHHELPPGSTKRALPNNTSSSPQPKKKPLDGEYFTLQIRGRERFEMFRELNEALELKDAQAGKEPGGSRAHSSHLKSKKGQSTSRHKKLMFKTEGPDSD
# Test: Primary qHTS for small molecule compounds that upregulate eGFP-tagged delta133p53alpha (in N-terminal) cells. (AID 2060322); also: nearly all actives have a fitted effect of over 75% in size;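 as to activation: series mostly up to about 56 µM; 0% = DMSO vehicle and 100% = reference activator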
# Conditions: NCI-H358 eGFP-delta133p53alpha fluorescence, 24 h; activation: active compounds read high
# Summary of the method: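 NCI-H358 cells pre-induced 24 h with 10 ng/ml doxycycline for eGFP-delta133p53alpha, plated dox-free and exposed 24 h at 37C to titrated compounds. Fixed, Hoechst-stained; gated GFP peak intensity by laser scanning cytometry, normalized to DMSO (0%) and 57.5 uM 5-azacytidine (100%).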
# Potency is read from the fitted curve at half-maximal effect.
SMILES,activation,Potency
N#C[C@H](O[C@@H]1O[C@H](CO[C@@H]2O[C@H](CO)[C@H](O)[C@H](O)[C@H]2O)[C@H](O)[C@H](O)[C@H]1O)c1ccccc1,6.64%,
CCC1(c2ccccc2)CCC(=O)NC1=O (centres undefined),4.18%,
Cc1cc(O)ccc1Cl,-17.5%,
C#C[C@]1(O)C=C[C@@H]2[C@@H]3CCC4=CC(=O)CC[C@@H]4[C@H]3CC[C@@]21CC,-3.53%,
CCN(Cc1ccc(Cl)nc1)/C(=C/[N+](=O)[O-])NC,-24.3%,
CCOC(=O)C(c1c(O)c2ccccc2oc1=O)c1c(O)c2ccccc2oc1=O,-3.95%,
CN(C)CCc1c[nH]c2ccc(O)cc12,5.08%,
CC[n+]1c(-c2ccccc2)c2cc(N)ccc2c2ccc(N)cc21,,19.5 µM (active)
CCOP(=S)(OCC)Oc1cc(C)nc(C(C)C)n1,-8.37%,
C[C@@H]1CC[C@H]2[C@@H](C)C(=O)O[C@@H]3O[C@@]4(C)CC[C@H]1[C@]32OO4,5.37%,
O=C1NCN(c2ccccc2)C12CCN(CCCOc1ccc(F)cc1)CC2,0.837%,
CC(C)NCC(O)c1ccc([N+](=O)[O-])cc1 (centres undefined),16.4%,
NC(=O)OCCCc1ccccc1,-0.565%,
CC1Sc2c(C(=O)O)c(=O)c3cc(F)c(N4CCNCC4)cc3n21 (centres undefined),-8.47%,
CN(C)C(=O)Oc1cc(OC(=O)N(C)C)cc(C(O)CNC(C)(C)C)c1 (centres undefined),-17.6%,
CS(=O)(=O)c1ccc(C(=O)C2C(=O)CCCC2=O)c([N+](=O)[O-])c1,-5.86%,
C[C@H]([C@H](O)CCC(C)(C)O)[C@H]1CC[C@@]2(O)C3=CC(=O)[C@@H]4C[C@@H](O)[C@@H](O)C[C@]4(C)[C@@H]3CC[C@]12C,-1.72%,
c1ccc(CN2CCNCC2)cc1,15.3%,
C=C[C@@H]1CN2CCC1C[C@@H]2[C@@H](O)c1ccnc2ccccc12 (some centres undefined),-22.8%,
c1cc2c(cc1[C@H]1OC[C@H]3[C@H]1CO[C@H]3c1ccc3c(c1)OCO3)OCO2,13.9%,

SMILES,activation,Potency
O=C(O)COc1nc(Cl)c(Cl)cc1Cl,6.21%,
O=C1CCC[C@@H]2[C@H]3CCCN4CCC[C@@H](CN12)[C@@H]34,30.7%,
COC1=CC(C)=C[C@@H](C)[C@@H](O)[C@@H](C)CC(C)=CC=C[C@H](OC)[C@H]([C@@H](C)[C@@H](O)[C@H](C)[C@@]2(O)C[C@@H](O)[C@H](C)[C@@H](C(C)C)O2)OC1=O,6.87%,
CCOC(=O)c1cncn1[C@H](C)c1ccccc1,-12.5%,
CN(C)CCc1ccc(O)cc1,-14.3% and -6.21%,
Cc1ccc2c(c1)C1CN(C)CCC1N2 (centres undefined),0.837%,
C[C@H]1CNCCc2ccc(Cl)cc21,-8.37%,
NCc1cccnc1,6.21%,
CC(C)NC(C)C,-1.69%,
CCC(C)C(C)(COC(N)=O)COC(N)=O (centres undefined),8.37%,
CCOP(=O)(NC(C)C)Oc1ccc(SC)c(C)c1 (centres undefined),10.7%,
CCOC(=O)C1(c2ccccc2)CCN(CCc2ccc(N)cc2)CC1,-6.69%,
O=[N+]([O-])c1ncc[nH]1,15.2%,
CC(Cc1ccccc1)N(C)Cc1ccco1 (centres undefined),-11.7%,
COC(=O)[C@@H](N)CCCN/C(N)=N/[N+](=O)[O-],-1.69%,
CCOCCOC(C)=O,-27.7%,
C=C[C@@H]1CN2CCC1C[C@H]2[C@H](O)c1ccnc2ccccc12 (some centres undefined),-4.83%,
CC(C)(C)NCC(O)c1cc(Cl)c(N)c(Cl)c1 (centres undefined),-6.21%,
COCC(=O)N(c1c(C)cccc1C)C(C)C(=O)OC (centres undefined),18.6%,
